Assay outcomes (PubChem)
NadD block = inhibitors of S. aureus NadD, primary screen, biochemical, colorimetric, uHTS | 0.78% of 360,000 active | purified NadD enzyme, colorimetric absorbance read-out | inhibition, % at 20 µM | AID 602399, 2012 | Nicotinate-nucleotide adenylyltransferase NadD (Staphylococcus aureus N315); in the data active means inhibition above about 26%
CRFR2-BP antag = antagonists of CRF-BP/CRF-R2 complex, primary screen, cell-based, HEK293, calcium dye fluorescence, uHTS; CRF-induced calcium fluorescence; inhibition, % at 11.8 µM; 0.59% of 350,000 active; AID 588475, 2011;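 active means inhibition of the ligand-induced calcium signal above about 50% at the single tested concentration, limit read from the data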
Myeloid diff MLP = induction of myeloid progenitor differentiation, primary screen, cell-based, flow cytometry, MLPCN library; ER-HoxA9 myeloid progenitors, lysozyme-GFP differentiation; calls only at 10 µM; 1% of 360,000 active; AID 624256, 2012;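 active means normalized GFP-positive differentiation at or above the plate's own cutoff, the solvent-only control mean plus 3 SD; inconclusive means no clear call, values can overlap the other calls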;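 further: cells exposed to compound for four days before flow analysis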
CendR NRP1 mod = modulators of CendR peptide binding to NRP-1, primary screen, biochemical, fluorescence polarization, uHTS; Neuropilin-1 (Homo sapiens), O14786; FAM-RPARPAR peptide binding to NRP-1; 0.85% of 360,000 active; inhibition, % at 25 µM;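 active means inhibition or corrected inhibition above about 18%, plus a signal ratio from 0.5 to 1.5, limit read from the data, passing the limit was not always enough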
FAS TE block = FAS thioesterase domain inhibitors, primary screen, biochemical, fluorescence intensity, uHTS. Fatty acid synthase (Homo sapiens), P49327. recombinant FAS-TE, OMFH fluorogenic substrate, fluorescence endpoint. inhibition, % at 15 µM. 0.67% of 360,000 active;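 active means compounds whose normalised, plate-corrected inhibition of enzyme fluorescence in the single-dose primary screen is 50% or more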;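 further: 0% = DMSO with enzyme and 100% = substrate without enzyme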
Numbers without * were called inactive; i = inactive; ? = inconclusive; . = no result given; + = active, no number. Only some compounds are listed: those with a hit (about 3.6% of all), similar ones and a draw of the others.

SMILES | NadD block | CRFR2-BP antag | Myeloid diff MLP | CendR NRP1 mod | FAS TE block
CN(C)C(=S)SSC(=S)N(C)C | -1 | 0 | + | 2 | -7
C[C@]12CCC3C(CC[C@H]4C[C@@H](O)CC[C@]34C)C1C[C@H](Br)[C@@H]2O (some centres not stated) | -3 | . | i | 1 | -1
CN1CCN(C(=O)COc2ccc(S(=O)(=O)Nc3ccc(Cl)cc3)cc2)CC1 | 0 | 10 | i | 2 | -4
Oc1ccc(/C=N/NP(=S)(c2ccccc2)c2ccccc2)cc1 | 8 | 52* | i | -16 | 11
CCC1(CC)C(=O)NC(=O)N(CCc2ccccn2)C1=O | -2 | -16 | i | 16 | -5
COc1ccc(-c2ccc(OC)c(OC)c2OC)cc1 | -4 | 9 | ? | 0 | -2
Cc1cccc(N2C(=O)NC(=O)/C(=C\c3ccc4c(c3)CCCN4Cc3ccccc3)C2=O)c1 | 38* | -59 | i | 79 | -11
CCCCn1c(NC(=O)c2ccc(Br)o2)c(C(=O)OCC)c2nc3ccccc3nc21 | 9 | 2 | + | -20 | 34
CCOC(=O)c1c(-n2c(C)cc(C=C3C(=O)NC(=O)NC3=O)c2C)sc2c1CCCC2 | 17 | -42 | i | -58 | -10
CC1=C(O)C(=O)C=C2C1=CC=C1C2(C)CCC2(C)C3CC(C)(C(=O)O)CCC3(C)CCC12C (configuration not stated) | 47* | 6 | ? | -13 | 2
CC(C)N1CC=C(c2c[nH]c3ccccc23)CC1 | -1 | -13 | + | 10 | -8
O=[N+]([O-])c1cc2c(cc1CNCCc1ccc3c(c1)OCO3)OCO2 | 5 | 11 | i | 37* | -3
COC(=O)C1=C(c2ccc(OC(F)(F)F)cc2)C[C@@H]2CC[C@H]1N2C(=O)N1CCC(C)CC1 | -1 | 7 | i | 29* | 33
C=C(C)[C@@]12OC3(c4ccccc4)O[C@@H]1C1[C@@H]4O[C@]4(CO)[C@@H](O)[C@]4(O)C(=O)C(C)=C[C@H]4[C@@]1(O3)[C@H](C)[C@H]2OC(=O)/C=C/C=C/c1ccccc1 (some centres not stated) | 21 | 111* | ? | 9 | 57*
O=C1NC(=O)C(=Cc2ccc(SC3CCCCC3)o2)C(=O)N1 | 36* | -89 | i | -79 | -1
O=C1C=C(N2CC2)c2ccccc2C1=O | 11 | -16 | i | 25* | 9
C[C@]12CCC3C(CC[C@H]4C[C@H](O)CC[C@]34C)C1C[C@@H](O)[C@H]2O (some centres not stated) | 0 | -1 | i | 2 | -4
COC(=O)C1=C(c2ccc(C(C)=O)cc2)C[C@@H]2CC[C@H]1N2C(=O)N1CCC(O)CC1 | 0 | 5 | i | 29* | -12
CNC(=O)Oc1ccc2c(c1)C(=O)c1ccccc1CO2 | -2 | -2 | + | -7 | -7
COC(=O)C1=C(c2ccc(F)cc2F)C[C@@H]2CC[C@H]1N2C(=O)N1CCCCC1 | -1 | -7 | i | 22* | -7
O=[N+]([O-])c1ccc(N2CC2)c([N+](=O)[O-])c1 | -2 | 0 | i | 18 | -4
CN1C(=O)C(=Cc2ccc(N3CCOCC3)o2)C(=O)N(C)C1=O | 5 | 1 | i | -124 | -9
O=c1cc(C(F)(F)F)c2cc3c4c(c2o1)CCCN4CCC3 | -6 | -134 | + | 134 | -232
O=S(=O)(c1ccccc1)N1Cc2ccccc2-n2nncc2C1 | -3 | 13 | i | 1 | -8
CN(C)c1ccc(N=Cc2c(O)n(CCC3=CCCCC3)c(=O)[nH]c2=O)cc1 | 17 | -30 | i | 61* | -8
SMILES | NadD block | CRFR2-BP antag | Myeloid diff MLP | CendR NRP1 mod | FAS TE block
O=[N+]([O-])c1[nH]cnc1Br | 4 | 11 | i | 0 | -2
O=S(=O)(NC1CCCC1)OCC(Cl)(Cl)Cl | 2 | 10 | i | 9 | -9
COC1=C(C)C(=O)O[C@]12C(=O)C(C)=C1CCCCN3[C@H]([C@@H]4C[C@H](C)C(=O)O4)CC[C@]132 | -1 | 49 | i | 15 | -12
Cc1nc2ccccc2c(=O)n1-c1cc([N+](=O)[O-])cc([N+](=O)[O-])c1 | 1 | 26 | i | 1 | -2
Cc1c(NS(=O)(=O)c2ccccc2)ccc([N+](=O)[O-])c1Cl | -2 | 54* | i | -5 | 11
CC1(C)CC(=O)CC(C)(C)N1O | -1 | 15 | i | 0 | -10
O=C(COc1ccccc1)c1cn(Cc2ccccc2)c2ccccc12 | 4 | 11 | + | -58 | 19
C=CCNC(=S)N1Cc2cc(Br)ccc2-n2nncc2C1 | -1 | . | i | -11 | -8
COc1cc(/C=C2\C(=O)NC(=O)N(c3ccccc3)C2=O)cc(OC)c1OC | 5 | 5 | i | -1 | -4
Cc1cccc(N2C(=O)NC(=O)/C(=C\c3cc(C)n(-c4sc5c(c4C#N)CCCC5)c3C)C2=O)c1C | 29* | -54 | i | -140 | -5
COc1cc(/C=C/c2nc3ccccc3c(=O)n2-c2ccccc2O)ccc1O | -1 | -13 | i | -84 | -6
O=C(CCc1ccccc1)N1Cc2cc(N3CCCCC3)ccc2-n2nncc2C1 | -5 | . | i | -14 | 9
CC[C@]12CC[C@H](O)CC1=CCC1C2CC[C@]2(C)C(=O)CCC12 (some centres not stated) | -10 | 5 | i | 9 | 4
COC(=O)C1=C(c2ccc(F)cc2F)C[C@@H]2CC[C@H]1N2C(=O)N1CCCC1 | 0 | 2 | i | 28* | -8
Cc1cc(N(CCCl)CCCl)ccc1C=Cc1ccncn1 | 3 | -49 | ? | -127 | 8
O=c1[nH]c(=O)n(CCC2=CCCCC2)c(O)c1/C=N/Nc1ccccc1 | 1 | -67 | i | -19 | -5
Cc1cccc(N2C(=O)NC(=O)/C(=C/c3cc4c(cc3[N+](=O)[O-])OCO4)C2=O)c1 | 2 | -7 | . | -6 | -4
O=C1NC(=O)C(CCc2ccncc2)(Cc2ccc3c(c2)OCO3)C(=O)N1CCc1ccccc1 (configuration not stated) | 2 | 17 | + | -12 | 4
Cc1ccc(C(O)(C(=O)OC(C)C)C(O)c2ccccc2)cc1 (configuration not stated) | . | . | i | -6 | .
CN1C(=O)C(=Cc2ccc(N3CCCCCC3)o2)C(=O)N(C)C1=S | -1 | -82 | + | 141 | -15
Cc1cc2c(C(C)C)c(O)c(O)c(C=O)c2c(O)c1-c1c(C)cc2c(C(C)C)c(O)c(O)c(C=O)c2c1O | 50* | . | i | -65 | 48
CC[C@H]1C2C[C@H]3[C@@H]4N(C)c5ccccc5C45C[C@H](C2[C@H]5O)N3[C@@H]1O (some centres not stated) | -2 | 10 | i | 14 | -2
COc1ccc(-c2ccc3c(c2)CN(c2cccc(Cl)c2)Cc2cnnn2-3)cc1 | 8 | . | i | 10 | 28
C=CCC1(Nc2ccccc2)CC(C)N(C)CC1C (configuration not stated) | -9 | -3 | i | 6 | -7
CC(C)(C)n1cc(C(=O)c2ccccc2)cc1-c1ccccc1 | -1 | 29 | i | 21* | 28
O=C1NCN(c2ccccc2)C12CCN(C(c1ccccc1)c1nnnn1-c1ccc3c(c1)OCCO3)CC2 (configuration not stated) | 19 | . | i | -9 | 20
CN(C)P(=O)(NC(=O)c1cccn1C)N(C)C | 1 | 107* | i | -5 | -1
